# A number with no mark means an inactive call.
# How the values were obtained:
# Experiment in all cases: log2 ratio of Biotin-Ahx-Ub-VS probe labelling (fragment/DMSO); higher = less target engagement (more negative = stronger competition), active = hit call of the paper (q ≤ 0.05, log2 ratio ≤ -1)
# Conditions in all cases: compound concentration: 200 uM; treatment time: 3 h
# OTUD6B = target: T1, OTUD6B (UniProt Q8N6M0)
# T1 sequence (whole entry): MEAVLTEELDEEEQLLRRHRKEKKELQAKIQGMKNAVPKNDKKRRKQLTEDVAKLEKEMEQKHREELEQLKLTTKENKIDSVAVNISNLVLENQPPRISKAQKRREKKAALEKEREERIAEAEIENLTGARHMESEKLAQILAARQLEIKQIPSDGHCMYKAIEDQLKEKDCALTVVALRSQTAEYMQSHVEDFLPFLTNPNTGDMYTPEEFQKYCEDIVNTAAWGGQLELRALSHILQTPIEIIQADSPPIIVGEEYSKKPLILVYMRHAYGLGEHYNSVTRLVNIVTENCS
# Method in brief: (§1)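 Lysate from HEK293T cells, 495 µg per sample in Tris/CHAPS/IGEPAL buffer with protease inhibitors, was treated for 3 h in triplicate with fragment at 200 µM or vehicle. Biotin-Ahx-Ub-VS was next added at 0.5 µM final for 1 h. The labelled DUBs were enriched with NeutrAvidin, digested with LysC and trypsin, and run by diaPASEF LC-MS/MS, with values given as average log2 fragment/vehicle ratios by unpaired t-test on global-median-normalised Spectronaut quantities of proteins with ≥2 unique peptides.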
# OTUD7B = target: T2, OTUD7B (UniProt Q6GQQ9)
# T2 sequence (whole entry): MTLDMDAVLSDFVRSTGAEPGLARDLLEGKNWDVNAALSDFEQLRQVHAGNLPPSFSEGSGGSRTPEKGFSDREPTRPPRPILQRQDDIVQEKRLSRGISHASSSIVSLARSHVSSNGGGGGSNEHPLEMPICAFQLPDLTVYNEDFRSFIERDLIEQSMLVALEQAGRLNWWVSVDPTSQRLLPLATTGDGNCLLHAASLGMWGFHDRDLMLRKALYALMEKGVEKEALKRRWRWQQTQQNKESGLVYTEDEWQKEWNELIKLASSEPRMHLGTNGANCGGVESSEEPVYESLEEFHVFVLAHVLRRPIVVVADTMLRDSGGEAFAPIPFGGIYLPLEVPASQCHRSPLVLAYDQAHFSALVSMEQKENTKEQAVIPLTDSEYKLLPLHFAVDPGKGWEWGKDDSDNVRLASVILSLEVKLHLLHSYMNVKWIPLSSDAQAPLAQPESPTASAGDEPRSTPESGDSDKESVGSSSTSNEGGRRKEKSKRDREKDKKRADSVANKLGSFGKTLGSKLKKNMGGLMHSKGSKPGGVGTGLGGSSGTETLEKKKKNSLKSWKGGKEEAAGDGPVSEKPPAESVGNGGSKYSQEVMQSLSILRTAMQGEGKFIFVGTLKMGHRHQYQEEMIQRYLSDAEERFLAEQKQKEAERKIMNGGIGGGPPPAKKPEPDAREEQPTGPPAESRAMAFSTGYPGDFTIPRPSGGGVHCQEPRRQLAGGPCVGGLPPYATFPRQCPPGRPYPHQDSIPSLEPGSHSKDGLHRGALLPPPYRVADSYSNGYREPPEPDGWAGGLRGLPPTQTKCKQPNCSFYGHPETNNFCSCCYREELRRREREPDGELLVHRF
# Method in brief: as §1
# PRPF8 = PRPF8 (UniProt Q6P2Q9)
# Method in brief: as §1
# PSMD7 = target: T3, PSMD7 (UniProt P51665)
# T3 sequence (whole entry): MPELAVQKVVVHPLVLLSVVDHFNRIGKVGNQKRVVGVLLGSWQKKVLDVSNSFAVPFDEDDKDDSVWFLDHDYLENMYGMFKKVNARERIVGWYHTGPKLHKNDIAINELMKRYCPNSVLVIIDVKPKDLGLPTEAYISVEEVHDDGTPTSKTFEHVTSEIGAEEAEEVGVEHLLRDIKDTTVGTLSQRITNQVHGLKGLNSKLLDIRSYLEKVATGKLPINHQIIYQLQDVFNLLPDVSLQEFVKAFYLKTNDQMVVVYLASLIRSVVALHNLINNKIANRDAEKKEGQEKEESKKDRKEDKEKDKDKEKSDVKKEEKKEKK
# Method in brief: as §1
# UCHL1 = UCHL1 (UniProt P09936)
# Method in brief: as §1
# UCHL3 = target: T4, UCHL3 (UniProt P15374)
# T4 sequence (whole entry): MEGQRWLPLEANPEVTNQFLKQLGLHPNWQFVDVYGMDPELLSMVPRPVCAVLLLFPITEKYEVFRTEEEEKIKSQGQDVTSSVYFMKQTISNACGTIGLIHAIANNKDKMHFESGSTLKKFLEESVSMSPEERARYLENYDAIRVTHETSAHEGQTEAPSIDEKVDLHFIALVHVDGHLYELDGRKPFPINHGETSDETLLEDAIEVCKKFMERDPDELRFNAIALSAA
# Method in brief: as §1
# UCHL5 = target: T5, UCHL5 (UniProt Q9Y5K5)
# T5 sequence (whole entry): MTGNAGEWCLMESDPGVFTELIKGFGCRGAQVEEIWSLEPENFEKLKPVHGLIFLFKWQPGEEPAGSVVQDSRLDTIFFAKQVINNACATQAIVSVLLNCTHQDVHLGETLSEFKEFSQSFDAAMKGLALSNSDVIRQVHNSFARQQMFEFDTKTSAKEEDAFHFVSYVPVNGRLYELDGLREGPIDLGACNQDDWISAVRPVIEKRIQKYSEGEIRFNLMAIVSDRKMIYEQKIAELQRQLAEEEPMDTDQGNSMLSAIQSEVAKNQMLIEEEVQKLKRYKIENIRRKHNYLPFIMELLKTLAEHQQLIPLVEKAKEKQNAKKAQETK
# Method in brief: as §1
# USP10 = USP10 (UniProt Q14694)
# Method in brief: as §1
# USP15 = target: T6, USP15 (UniProt Q9Y4E8)
# T6 sequence (whole entry): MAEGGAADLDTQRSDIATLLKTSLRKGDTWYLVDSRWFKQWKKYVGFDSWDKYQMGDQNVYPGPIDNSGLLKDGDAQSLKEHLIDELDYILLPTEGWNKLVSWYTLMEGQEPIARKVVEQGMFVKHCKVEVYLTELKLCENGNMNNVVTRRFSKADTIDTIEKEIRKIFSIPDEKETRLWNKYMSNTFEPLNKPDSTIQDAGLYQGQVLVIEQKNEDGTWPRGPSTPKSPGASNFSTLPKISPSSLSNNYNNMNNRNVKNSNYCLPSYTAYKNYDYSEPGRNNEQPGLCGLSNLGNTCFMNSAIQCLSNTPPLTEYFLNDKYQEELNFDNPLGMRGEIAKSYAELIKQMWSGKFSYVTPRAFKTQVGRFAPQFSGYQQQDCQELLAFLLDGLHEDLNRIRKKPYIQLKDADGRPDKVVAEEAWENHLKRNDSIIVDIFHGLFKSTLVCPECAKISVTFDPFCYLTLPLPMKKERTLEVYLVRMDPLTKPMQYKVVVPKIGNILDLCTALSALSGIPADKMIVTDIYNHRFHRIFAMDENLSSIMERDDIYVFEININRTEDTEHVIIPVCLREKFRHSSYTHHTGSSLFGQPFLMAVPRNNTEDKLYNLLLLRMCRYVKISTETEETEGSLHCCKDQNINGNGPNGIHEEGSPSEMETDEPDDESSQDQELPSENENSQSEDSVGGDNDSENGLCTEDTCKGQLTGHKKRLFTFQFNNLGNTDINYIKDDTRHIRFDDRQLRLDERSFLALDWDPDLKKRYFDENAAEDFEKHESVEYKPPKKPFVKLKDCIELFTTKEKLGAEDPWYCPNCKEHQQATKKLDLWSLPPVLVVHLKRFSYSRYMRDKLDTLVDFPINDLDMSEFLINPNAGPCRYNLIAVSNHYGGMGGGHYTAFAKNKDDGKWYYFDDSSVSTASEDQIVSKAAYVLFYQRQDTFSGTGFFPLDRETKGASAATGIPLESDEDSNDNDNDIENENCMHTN
# Method in brief: as §1
# USP16 = USP16 (UniProt Q9Y5T5)
# Method in brief: as §1
# Chain of UCHL1 (P09936 whole entry, looked up): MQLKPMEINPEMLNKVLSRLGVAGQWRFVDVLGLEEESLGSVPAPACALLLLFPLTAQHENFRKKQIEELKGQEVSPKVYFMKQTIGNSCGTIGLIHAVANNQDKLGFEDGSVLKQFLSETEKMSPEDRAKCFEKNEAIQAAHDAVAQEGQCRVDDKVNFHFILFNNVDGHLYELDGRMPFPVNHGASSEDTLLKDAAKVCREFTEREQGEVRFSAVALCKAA
# Chain of USP16 (Q9Y5T5 whole entry, looked up): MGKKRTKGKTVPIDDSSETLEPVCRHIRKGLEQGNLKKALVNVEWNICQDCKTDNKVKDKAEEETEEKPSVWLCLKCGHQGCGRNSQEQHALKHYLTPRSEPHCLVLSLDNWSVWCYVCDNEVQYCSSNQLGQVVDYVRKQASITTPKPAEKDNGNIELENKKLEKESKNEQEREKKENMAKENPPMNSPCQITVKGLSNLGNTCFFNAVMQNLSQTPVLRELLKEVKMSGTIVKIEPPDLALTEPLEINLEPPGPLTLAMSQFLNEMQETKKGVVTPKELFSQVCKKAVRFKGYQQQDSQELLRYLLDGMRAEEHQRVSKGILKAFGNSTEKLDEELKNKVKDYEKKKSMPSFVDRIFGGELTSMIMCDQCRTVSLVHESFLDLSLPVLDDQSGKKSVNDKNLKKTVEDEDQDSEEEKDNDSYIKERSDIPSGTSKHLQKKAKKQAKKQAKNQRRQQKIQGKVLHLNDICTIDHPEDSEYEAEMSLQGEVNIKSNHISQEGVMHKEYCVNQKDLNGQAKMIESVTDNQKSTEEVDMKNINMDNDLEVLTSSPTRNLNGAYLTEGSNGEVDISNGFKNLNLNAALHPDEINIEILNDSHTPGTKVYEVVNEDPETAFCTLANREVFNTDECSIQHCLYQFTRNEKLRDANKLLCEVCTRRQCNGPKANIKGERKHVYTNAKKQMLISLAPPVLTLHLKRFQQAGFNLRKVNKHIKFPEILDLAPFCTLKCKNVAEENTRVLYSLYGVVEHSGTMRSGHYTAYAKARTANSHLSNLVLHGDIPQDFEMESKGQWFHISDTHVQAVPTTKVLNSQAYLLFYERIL
# Chain of USP10 (Q14694 whole entry): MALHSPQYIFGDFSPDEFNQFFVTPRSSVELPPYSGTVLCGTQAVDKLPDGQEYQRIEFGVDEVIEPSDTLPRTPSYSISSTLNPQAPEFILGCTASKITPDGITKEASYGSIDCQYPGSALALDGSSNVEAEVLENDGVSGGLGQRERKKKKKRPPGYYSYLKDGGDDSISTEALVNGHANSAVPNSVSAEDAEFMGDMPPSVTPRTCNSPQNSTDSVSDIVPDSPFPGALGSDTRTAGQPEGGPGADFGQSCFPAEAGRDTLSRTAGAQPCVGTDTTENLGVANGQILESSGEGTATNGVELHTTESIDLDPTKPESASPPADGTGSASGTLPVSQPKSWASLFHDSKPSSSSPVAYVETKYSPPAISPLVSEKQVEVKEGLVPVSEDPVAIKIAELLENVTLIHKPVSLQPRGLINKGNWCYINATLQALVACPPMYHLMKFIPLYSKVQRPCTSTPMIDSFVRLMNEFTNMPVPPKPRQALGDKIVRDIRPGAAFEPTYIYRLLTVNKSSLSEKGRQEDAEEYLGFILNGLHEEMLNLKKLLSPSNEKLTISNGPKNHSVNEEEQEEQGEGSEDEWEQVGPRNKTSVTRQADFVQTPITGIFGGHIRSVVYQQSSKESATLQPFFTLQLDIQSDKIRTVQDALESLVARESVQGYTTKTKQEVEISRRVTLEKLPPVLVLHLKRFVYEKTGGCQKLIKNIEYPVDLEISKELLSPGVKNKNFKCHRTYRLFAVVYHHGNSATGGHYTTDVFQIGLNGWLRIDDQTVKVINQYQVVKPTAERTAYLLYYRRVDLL
smiles,measurement,setting,value
Cc1cccnc1NC(=O)C1CCN(C(=O)CCl)CC1.Cl,log2 ratio of Biotin-Ahx-Ub-VS probe labelling,OTUD6B,-0.127
same,log2 ratio of Biotin-Ahx-Ub-VS probe labelling,OTUD7B,-0.284
same,log2 ratio of Biotin-Ahx-Ub-VS probe labelling,PRPF8,-0.0508
same,log2 ratio of Biotin-Ahx-Ub-VS probe labelling,PSMD7,-0.189
same,log2 ratio of Biotin-Ahx-Ub-VS probe labelling,UCHL1,-1.33 (active)
same,log2 ratio of Biotin-Ahx-Ub-VS probe labelling,UCHL3,0.088
same,log2 ratio of Biotin-Ahx-Ub-VS probe labelling,UCHL5,-0.328
same,log2 ratio of Biotin-Ahx-Ub-VS probe labelling,USP10,-0.146
same,log2 ratio of Biotin-Ahx-Ub-VS probe labelling,USP15,-0.24
same,log2 ratio of Biotin-Ahx-Ub-VS probe labelling,USP16,0.018

# From the supplement of paper PMC11732987, “Enantioselective OTUD7B fragment discovery through chemoproteomics screening and high-throughput optimisation” (Communications Chemistry, 2025)
